In the library only some 3.1% were active in any assay of this set; here they are far more common.
miR-122 sensor: inhibitors of miR-122 in Huh7 cells; actives 0.3% (n = 340,000); Huh7 miR-122 Renilla luciferase sensor, 48 h; neutral wells = 0, positive control = 100; activation (reporter increase), % at 12.5 µM;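 active means mean replicate activation score at least 90 and every replicate individually at or above 90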;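 further: higher luciferase means less miR-122 activity so hits act as miR-122 inhibitors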
GSIS activator: GLuc luminescence reporter in INS-1E cells, primary screen for activators of glucose-dependent secretion of insulin | actives 0.61% (n = 370,000) | AID 743287 | INS-1E GLuc reporter insulin secretion, 2-3 h | activation, % at 16.6 µM;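 active means lowest replicate activation of at least 40%, so every replicate reaches that level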;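 further: 0% = median of neutral control wells and 100% = median of IBMX positive control wells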
EWS-Fli block: inhibitors of EWS/Fli oncoprotein transcriptional activity. A673 NR0B1-luciferase reporter, viability-normalised. inhibition, % at 12.6 µM. actives 0.67% (n = 350,000);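 active means mean inhibition of at least 50% after viability correction, with every replicate also passing that limit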;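 further: firefly luciferase signal divided by Alamar Blue viability fluorescence both relative to DMSO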
C2C12 statin: suppressors of simvastatin-induced myotoxicity in C2C12 myotubes | ATP luminescence, 48 h; scaled: DMSO 0, geranylgeraniol control 100 | rescue of ATP level, % at 7.49 µM | actives 0.78% (n = 330,000) | AID 602340;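 active means mean ATP rescue above about 67%, or every replicate alone reaching that limit, limit read from the data, passing the limit was not always enough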;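 further: myotubes were challenged with 10 µM simvastatin during compound exposure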
Env fusion inh: HIV envelope-mediated fusion inhibition | HeLa-JRFL Env/CEM21 cell fusion, luciferase | inhibition, % at 12.3 µM | actives 1.1% (n = 360,000);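 active means mean replicate inhibition score of at least 50 and every replicate individually at or above 50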;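 further: 0% = plate neutral controls and 100% = maraviroc near 300 nM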
PAX8 reporter: PAX8 transcriptional activity inhibition. RMG-I TPO-luciferase reporter, SteadyGlo, 24 h. inhibition, % at 12.6 µM. actives 1.2% (n = 360,000). AID 652154;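 active means mean replicate inhibition at least 60% with every replicate also reaching 60%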;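 further: luciferase light reporting Pax8 driven TPO promoter activity; plate controls were median of neutral control wells for no effect and mitoxantrone controls for full effect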
* hit, by the source's call; ? = inconclusive; . = no result shown; ! = not confirmed by another sample; [ ] = dose if it differs, or a comment.

SMILES	miR-122 sensor	GSIS activator	EWS-Fli block	C2C12 statin	Env fusion inh	PAX8 reporter
Cc1oc2c(O)c(O)ccc2c(=O)c1-c1cnn(-c2ccccc2)c1	5.2	.	.	.	-101.8	.
CCC(=O)Nc1ccc2c(c1)C(=O)N(C)C[C@H](OC)[C@H](C)CN(Cc1cncnc1)[C@H](C)CO2	-9.4[16.7 µM]	14.2	-1.3	-5.2	.	.
Cc1cc(Nc2ccc(Cl)cc2)nc(NCc2ccccc2)n1	4.6	299.5*	.	.	71.0*	8.6
COc1ccc(OC)c(CN2C(=O)c3ccccc3C2c2nnnn2-c2ccc3c(c2)OCCO3)c1 (stereo not drawn)	.	-3.4	51.9*	.	-77.5	20.8
COc1ccc(NC(=O)Nc2ccc3c(c2)C(=O)N([C@@H](C)CO)C[C@H](C)[C@H](CN(C)C(=O)NC(C)C)O3)cc1	-3.1[16.7 µM]	11.8	-8.8	10.2	-0.2[16.7 µM]	7.9
Cc1ccc(S(=O)(=O)N(C)C[C@H]2Oc3ccc(NC(=O)Nc4c(C)noc4C)cc3CC(=O)N([C@H](C)CO)C[C@H]2C)cc1	-0.3[16.7 µM]	6.9	-1.6	-20.4	-5.6[16.7 µM]	12.7
CCC(C(=O)NC1CCCC1)N(C(=O)Cn1nnc(-c2ccc(OC)c(OC)c2)n1)c1cccc(O)c1 (stereo not drawn)	-4.4	-11.7	4.1	139.0*	-9.9	12.0
COc1ccc2c3c(n(C)c2c1)[C@@H](CO)N(C(=O)Nc1cccc(F)c1)CC31CN(C)C1	.	-13.2	-0.6	.	.	-0.3
COc1ccc(S(=O)(=O)Nc2ccc3c(c2)C(=O)N([C@H](C)CO)C[C@@H](C)[C@H](CN(C)C)OCCCC[C@H](C)O3)cc1	-0.5[16.7 µM]	27.1	.	.	?	1.8
CCNC(=O)C[C@H]1CC[C@@H](NS(=O)(=O)c2ccc(F)cc2)[C@@H](CO)O1	.	6.6	-1.9	1.2	-210.2[16.7 µM]	-15.6
CC(C)CNC(=O)c1cc2nc3c(c(C(F)(F)F)n2n1)CCc1ccccc1-3	4.7	.	.	-17.6	.	.
Cc1ccccc1-c1nc(CN2CCC(C(=O)NCCC3=CCCCC3)CC2)c(C)o1	-11.1	.	.	-19.4	72.6*	4.7
COc1cccc(CNC(=O)C[C@@H]2C=C[C@H](NC(=O)C3CC3)[C@H](CO)O2)c1	.	10.7	5.2	-1.7	-2.0[16.7 µM]	10.3
Cc1cccc(NC(=O)CN2C(=O)N/C(=C/c3ccc(C)o3)C2=O)c1	-2.9	28.8	.	36.9	-22.2	-0.2
O=C(/C=C/c1cccnc1)/C=C/c1cccnc1	-24.5	1.6	73.3*	13.2	1.8	92.2*
Cc1ccc(/C=N/NC(=O)c2ccccn2)o1	-7.7	5.4	-49.4	.	.	120.2*
CCOc1ccccc1CNC(=O)CCn1ccc2cc(S(=O)(=O)N3CCCCC3)ccc21	20.3	9.4	20.3	-9.0	61.5*	14.0
C[C@@H]1CN([C@H](C)CO)C(=O)c2cc(-c3ccc(F)cc3)cnc2O[C@H]1CN(C)C(=O)Nc1ccc(F)cc1	3.5[16.7 µM]	-22.5	12.4	21.1	-3.3[16.7 µM]	.
CN(C)c1ccnc(Nc2ccccc2)c1C#N	0.6	16.7	-4.4	.	9.2	-9.0
COC(=O)[C@@]1(C)[C@H]2C(=O)N(Cc3ccccc3)C(=O)[C@H]2[C@H]2CN=C(SCc3ccccc3)N21	-0.7	-7.3	-5.0	-7.6	77.1*	16.1
COc1ccc(S(=O)(=O)N[C@@H]2CC[C@@H](CCn3cc(-c4ccccc4F)nn3)O[C@@H]2CO)cc1	.	-1.3	13.3	7.0	-19.5[16.7 µM]	-6.7
Cc1ccccc1-c1ccc(C2[C@@H]3CN(S(=O)(=O)c4ccccc4C)C[C@H]2N3)cc1 (stereo partly drawn)	.	178.6*!	-6.9	.	.	9.9
C[C@@H]1CN([C@H](C)CO)C(=O)c2cc(NS(=O)(=O)c3ccc(F)cc3)ccc2O[C@@H]1CN(C)Cc1ccc(C(F)(F)F)cc1	-4.5[16.7 µM]	-14.8	68.1*	32.3	-9.6[16.7 µM]	115.1*
O=P(OC1CCCCC1)(OC1CCCCC1)C(O)c1ccccc1 (stereo not drawn)	146.7*	.	.	4.4	60.8*	.
COc1ccc(/C=N/S(=O)(=O)c2ccc(C)cc2)cc1	3.3	32.4	-0.6	.	-63.0	-11.6
Cc1ccc(-c2cnc3c(c2)C(=O)N([C@@H](C)CO)C[C@@H](C)[C@@H](CN(C)Cc2ccccc2C(=O)O)O3)cc1	1.0[16.7 µM]	20.7	-6.2	3.5	-2.8[16.7 µM]	.
C[C@H]1CN([C@@H](C)CO)C(=O)c2cc(NC(=O)Cn3cnnn3)ccc2O[C@@H]1CN(C)Cc1ccc(Cl)c(Cl)c1	21.2[16.7 µM]	10.3	10.1	-34.5	1.5[16.7 µM]	-16.1

Source: PubChem
